# Data from PubChem BioAssay (NCATS).
# Values joined by “and” are separate entries in the source; they are usually repeats but may differ in a detail not shown here. Identical values can stand only once. A number with no mark means an inactive call. Results filed as inconclusive are left out. A call without a number means that no potency is given here. Active and inactive are the calls of the source. Unless noted, calls follow the shape of the dose curve; as a rule, active = well fitted curve in the direction sought with a large enough effect in the repeat runs; inconclusive = weak or mixed curves; inactive = no such curve, though single readings can be large; an effect the other way counts as inactive or inconclusive.
# Experiments:
# [1] = qHTS assay for small molecule antagonists of the retinoid-related orphan receptor gamma (ROR-gamma) signaling pathway - cell viability counter screen (AID 720652);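 also: CHO reporter cells with doxycycline-induced ROR-gamma expression; series mostly up to about 92 µM; compound exposure lasted 16 hr before ATP read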
# Summary of the method: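 Steps: seed CHO cells bearing TET-inducible ROR and ROR response element-luciferase; rest 5 hr at 37 C; add compound, then doxycycline; incubate 16 hr; add CellTiter-Glo and read luminescence as ATP-based viability.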
# [2] = molecular target: Nuclear receptor ROR-gamma (Homo sapiens) (UniProt P51449); test: qHTS assay for small molecule antagonists of the retinoid-related orphan receptor gamma (ROR-gamma) signaling pathway (AID 651802; active = well fitted curve in the direction sought with a large enough effect; an effect the other way counts as inactive or inconclusive; also: nearly all actives have a fitted effect of over 60% in size; also: potency is read from the fitted curve at half-maximal effect)
# Nuclear receptor ROR-gamma (Homo sapiens), sequence (P51449 whole entry, looked up): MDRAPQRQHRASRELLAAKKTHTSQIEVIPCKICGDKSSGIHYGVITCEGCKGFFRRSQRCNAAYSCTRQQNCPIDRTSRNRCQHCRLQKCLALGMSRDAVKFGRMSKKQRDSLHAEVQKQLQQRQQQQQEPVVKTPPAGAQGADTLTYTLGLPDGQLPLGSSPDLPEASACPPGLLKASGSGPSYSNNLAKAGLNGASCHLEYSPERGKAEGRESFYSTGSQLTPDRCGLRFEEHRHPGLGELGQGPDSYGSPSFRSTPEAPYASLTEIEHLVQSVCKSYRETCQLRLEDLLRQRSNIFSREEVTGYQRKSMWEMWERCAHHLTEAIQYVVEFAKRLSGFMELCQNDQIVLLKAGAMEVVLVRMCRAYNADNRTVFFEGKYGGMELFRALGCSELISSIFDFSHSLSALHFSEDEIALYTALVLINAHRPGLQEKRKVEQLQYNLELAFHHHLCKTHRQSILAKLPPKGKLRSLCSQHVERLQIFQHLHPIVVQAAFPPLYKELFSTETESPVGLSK
# Summary of the method: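 Steps: cells dispensed; compound or DMSO transferred by pin tool; doxycycline added to induce the ROR response element-driven luciferase; plates held 16hr at 37C; ONE-Glo added and luminescence measured.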
# [3] = qHTS assay for small molecule agonists of the antioxidant response element (ARE) signaling pathway measured by Nrf2-dependant transcriptional activity (AID 720636);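 also: HepG2 cells with an ARE-driven luciferase reporter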
# Summary of the method: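 Cells: ARE-luc HepG2 with Nrf2-responsive luciferase. Medium contained 1% dialyzed FBS. Compound exposure lasted 16 hr at 37 C and 5% CO2, followed by ONE-Glo luciferase detection.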
# [4] = qHTS assay for small molecule agonists of the antioxidant response element (ARE) signaling pathway measured by Nrf2-dependant transcriptional activity - cell viability counter screen (AID 720653); conditions: ARE-bla HepG2 viability, CellTiter-Glo ATP luminescence, 16 h; active compounds read low
# Summary of the method: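 ARE-bla HepG2 cells (2,000/well) rested 5 hrs at 37C/5% CO2, then exposed to compounds in DMSO for 16 hrs. Viability was read in the same wells as intracellular ATP by luminescence, 30 min at room temperature after reagent addition.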
# [5] = qHTS for compounds that reverse cellular toxicity of Amyloid beta (A-beta) peptide in yeast: LOPAC Validation Assay (AID 720559; active = well fitted curve in the direction sought with a large enough effect; an effect the other way counts as inactive or inconclusive)
# Summary of the method: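 Yeast expressing toxic A-beta grown with pinned compounds at 30 C for 48 hr. Growth measured as absorbance at 600 nm; data normalized to DMSO and to an equimolar FeCl3/clioquinol mixture as positive control.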
# [6] = qHTS for Activators of Parkin Expression: LOPAC Validation Assay (NLuc Reporter) (AID 720572; active = well fitted curve in the direction sought with a large enough effect; an effect the other way counts as inactive or inconclusive)
# Summary of the method: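 Cells harboring the Parkin-promoter coincidence reporter were treated for 24 h at seven concentrations. NLuc output was measured sequentially after the FLuc channel and scaled between DMSO and positive control values.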
# [7] = qHTS for Activators of Parkin Expression: LOPAC Validation Assay (FLuc Reporter) (AID 720573; active = well fitted curve in the direction sought with a large enough effect; an effect the other way counts as inactive or inconclusive)
# Summary of the method: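 Neuronal cell line stably expressing FLuc/NLuc coincidence reporter under the Parkin promoter, 1,500 cells/well, dosed 24 h after seeding in 7-point series for 24 h at 37 C. FLuc luminescence read; normalized to DMSO and positive control (100%).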
# [8] = molecular target: T1, Hexokinase-4 (Homo sapiens) + Glucokinase regulatory protein (Homo sapiens) (UniProt P35557+Q14397); test: qHTS assay for inhibitors of recombinant human GCK-GKRP interaction: Diaphorase-coupled assay (AID 743205; active = well fitted curve in the direction sought with a large enough effect; an effect the other way counts as inactive or inconclusive)
# T1 sequence (P35557 whole entry, looked up): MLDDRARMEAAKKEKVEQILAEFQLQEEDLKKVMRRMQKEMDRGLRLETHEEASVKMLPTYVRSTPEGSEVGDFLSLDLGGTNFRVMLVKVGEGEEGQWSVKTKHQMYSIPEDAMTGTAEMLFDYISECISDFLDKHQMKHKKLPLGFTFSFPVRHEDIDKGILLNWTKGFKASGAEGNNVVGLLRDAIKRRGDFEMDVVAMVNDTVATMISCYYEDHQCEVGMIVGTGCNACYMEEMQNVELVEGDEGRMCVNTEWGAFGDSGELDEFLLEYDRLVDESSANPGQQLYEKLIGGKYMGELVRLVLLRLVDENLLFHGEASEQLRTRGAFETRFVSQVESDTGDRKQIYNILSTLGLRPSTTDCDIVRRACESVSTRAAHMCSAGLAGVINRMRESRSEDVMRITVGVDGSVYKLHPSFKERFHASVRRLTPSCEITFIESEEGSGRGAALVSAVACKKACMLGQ
# T1 sequence (Q14397 whole entry, looked up): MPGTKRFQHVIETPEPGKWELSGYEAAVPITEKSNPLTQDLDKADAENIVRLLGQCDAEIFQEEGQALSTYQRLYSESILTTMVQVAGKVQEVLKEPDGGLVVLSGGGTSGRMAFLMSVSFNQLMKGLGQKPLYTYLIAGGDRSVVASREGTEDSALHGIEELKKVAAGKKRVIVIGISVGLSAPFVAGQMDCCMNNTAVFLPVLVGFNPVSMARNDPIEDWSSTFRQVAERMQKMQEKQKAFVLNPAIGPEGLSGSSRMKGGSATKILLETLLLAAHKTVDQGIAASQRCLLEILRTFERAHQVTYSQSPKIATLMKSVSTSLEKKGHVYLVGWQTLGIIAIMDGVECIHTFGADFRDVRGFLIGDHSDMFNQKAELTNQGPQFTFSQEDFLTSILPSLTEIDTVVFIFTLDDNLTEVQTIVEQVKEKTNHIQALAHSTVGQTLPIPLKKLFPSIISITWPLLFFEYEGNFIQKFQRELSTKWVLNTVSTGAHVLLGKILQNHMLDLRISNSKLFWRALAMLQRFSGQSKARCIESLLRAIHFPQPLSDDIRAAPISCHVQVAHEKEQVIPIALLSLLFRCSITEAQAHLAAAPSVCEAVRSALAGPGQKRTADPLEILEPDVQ
# Summary of the method: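 Compounds pre-incubated 20 min with substrate, then 10 nM GST-GCK with 10 nM FLAG-GKRP added. GCK activity coupled via G6PDH and diaphorase to resorufin (5 mM glucose, 0.4 mM ATP, 0.15 mM NADP+, pH 7.6), read kinetically over 30 minutes at Ex 525/Em 590 nm.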
# [9] = molecular target: T1, Hexokinase-4 (Homo sapiens) + Glucokinase regulatory protein (Homo sapiens); test: qHTS assay for inhibitors of recombinant human GCK-GKRP interaction: ADP-Glo assay (AID 743206; active = well fitted curve in the direction sought with a large enough effect; an effect the other way counts as inactive or inconclusive)
# Summary of the method: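 Pin-transferred compounds meet a 15 nM GST-GCK/15 nM FLAG-GKRP/2 uM S6P mix (dispense concentrations). ATP is then added to 0.4 mM final with 5 mM glucose, and the reaction runs 60 min at room temperature. ADP is quantified luminescently.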
# [10] = molecular target: Arylsulfatase A (Homo sapiens) (UniProt P15289); test: qHTS screen for enhancers of Arylsulfatase A (ASA1): LOPAC Validation Assay (AID 720538; active = well fitted curve in the direction sought with a large enough effect; an effect the other way counts as inactive or inconclusive); conditions: outcome: dose series up to 57.5 µM
# Arylsulfatase A (Homo sapiens), sequence (P15289 whole entry, looked up): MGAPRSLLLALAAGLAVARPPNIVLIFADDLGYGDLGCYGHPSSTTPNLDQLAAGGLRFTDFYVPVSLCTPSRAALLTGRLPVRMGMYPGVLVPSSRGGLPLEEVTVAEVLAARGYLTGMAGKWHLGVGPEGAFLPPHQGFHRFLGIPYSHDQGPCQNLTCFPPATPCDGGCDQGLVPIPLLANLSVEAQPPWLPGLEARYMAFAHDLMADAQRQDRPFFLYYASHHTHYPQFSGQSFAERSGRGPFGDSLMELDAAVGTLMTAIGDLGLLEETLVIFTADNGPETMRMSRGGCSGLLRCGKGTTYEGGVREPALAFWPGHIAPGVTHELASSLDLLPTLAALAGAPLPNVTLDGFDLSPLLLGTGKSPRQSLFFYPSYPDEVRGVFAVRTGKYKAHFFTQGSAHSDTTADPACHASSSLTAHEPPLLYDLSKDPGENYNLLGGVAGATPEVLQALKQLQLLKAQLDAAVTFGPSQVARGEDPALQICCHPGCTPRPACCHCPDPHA
# Summary of the method: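 SV40-transformed fibroblasts from an MLD patient (ASA-I179S) were treated with compound for 48 h at 37 C. They were then lysed with 0.5 mM pNCS substrate (final) for 14 h at room temperature and stopped with NaOH; signal read by fluorescence (Ex 525/Em 598 nm), with increase denoting enhanced activity.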
smiles,measurement,setting,value
Oc1ccc(Cl)cc1Cc1cc(Cl)ccc1O,outcome,[1],inactive
CCCN(CCC)S(=O)(=O)c1ccc(C(=O)O)cc1,Potency,[2],inactive
same,outcome,[3],inactive
same,outcome,[1],inactive
same,max response,[4],9.27% and -1.08%
CCCCCCCCOc1ccc(C(=O)c2ccccc2)c(O)c1,outcome,[3],inactive
same,max response,[4],-12.5%
CCCCCCCCCCCCCCCCO,outcome,[3],inactive
same,max response,[4],-4.14%
Oc1c(Cl)cc(Cl)c(Cl)c1Cc1c(O)c(Cl)cc(Cl)c1Cl,Potency,[2],1.06 µM (active)
same,outcome,[3],inactive
C=C[C@H]1CN2CC[C@H]1C[C@@H]2[C@@H](O)c1ccnc2ccc(OC)cc12,outcome,[3],inactive
same,outcome,[1],inactive
same,max response,[4],21.8%
CCOC(=O)[C@H](CCc1ccccc1)N[C@@H](C)C(=O)N1[C@H](C(=O)O)C[C@H]2CCCC[C@@H]21,outcome,[5],inactive
same,outcome,[6],inactive
same,outcome,[7],inactive
same,outcome,[8],inactive
same,outcome,[9],inactive
COc1cc([C@H]2Oc3cc([C@H]4Oc5cc(O)cc(O)c5C(=O)[C@@H]4O)ccc3O[C@@H]2CO)ccc1O,outcome,[3],inactive
same,outcome,[1],inactive
same,max response,[4],-21.7%
CC(C)(C)CC(C)(C)c1ccc(O)c(-n2nc3ccccc3n2)c1,outcome,[3],inactive
same,max response,[4],4.4%
CCCCCCCCCCCCCC(=O)OC(C)C,outcome,[3],inactive
same,max response,[4],-11.9%
CCCCOC(=O)CC(CC(=O)OCCCC)(OC(C)=O)C(=O)OCCCC,outcome,[3],inactive
same,max response,[4],-1.72%
COc1ccc(C(Cl)=C(c2ccc(OC)cc2)c2ccc(OC)cc2)cc1,Potency,[2],18.8 µM (active)
same,outcome,[3],inactive
same,max response,[4],-11.1%
CN=C(N)NCCC[C@H](N)C(=O)O,outcome,[10],inactive; inhibitor; fitted 0.0054 uM
same,outcome,[5],inactive
same,outcome,[6],inactive
same,outcome,[7],inactive
same,outcome,[8],inactive
same,outcome,[9],inactive
NC(=O)c1ccccc1O,outcome,[3],inactive
same,outcome,[1],inactive
same,max response,[4],-0.33%
CCOc1ccccc1C(N)=O,Potency,[2],inactive
same,outcome,[3],inactive
same,outcome,[1],inactive
same,max response,[4],5.3%
OC[C@H]1O[C@@H]2O[C@H]3[C@H](O)[C@@H](O)[C@@H](O[C@H]4[C@H](O)[C@@H](O)[C@@H](O[C@H]5[C@H](O)[C@@H](O)[C@@H](O[C@H]6[C@H](O)[C@@H](O)[C@@H](O[C@H]7[C@H](O)[C@@H](O)[C@@H](O[C@H]8[C@H](O)[C@@H](O)[C@@H](O[C@H]1[C@H](O)[C@H]2O)O[C@@H]8CO)O[C@@H]7CO)O[C@@H]6CO)O[C@@H]5CO)O[C@@H]4CO)O[C@@H]3CO,Potency,[2],inactive
same,outcome,[3],inactive
same,outcome,[1],inactive
same,max response,[4],-6.08%
CCCCC(CC)COC(=O)c1ccc(N(C)C)cc1 (stereo not given),outcome,[3],inactive
same,outcome,[1],inactive
same,max response,[4],0.308% and -6.35%
O=C(O)c1ccc(S(=O)(=O)N(Cl)Cl)cc1,Potency,[2],inactive
same,outcome,[3],inactive
same,outcome,[1],inactive
same,max response,[4],7.82%
